# ALOX15B inhib – blocks human 15-lipoxygenase 2 activity; purified 15hLO-2, xylenol orange hydroperoxide absorbance; hit rate 0.56% among 110,000; AID 881; Potency, µM (highest dose often 57.1 µM), for the others: at the highest dose activity change, negative = inhibition, usual class: inhibitors; further: potency means the concentration at half of the fitted maximal effect; nearly all actives have a fitted effect of over 60% in size
# Target sequence (O15296 whole entry, looked up): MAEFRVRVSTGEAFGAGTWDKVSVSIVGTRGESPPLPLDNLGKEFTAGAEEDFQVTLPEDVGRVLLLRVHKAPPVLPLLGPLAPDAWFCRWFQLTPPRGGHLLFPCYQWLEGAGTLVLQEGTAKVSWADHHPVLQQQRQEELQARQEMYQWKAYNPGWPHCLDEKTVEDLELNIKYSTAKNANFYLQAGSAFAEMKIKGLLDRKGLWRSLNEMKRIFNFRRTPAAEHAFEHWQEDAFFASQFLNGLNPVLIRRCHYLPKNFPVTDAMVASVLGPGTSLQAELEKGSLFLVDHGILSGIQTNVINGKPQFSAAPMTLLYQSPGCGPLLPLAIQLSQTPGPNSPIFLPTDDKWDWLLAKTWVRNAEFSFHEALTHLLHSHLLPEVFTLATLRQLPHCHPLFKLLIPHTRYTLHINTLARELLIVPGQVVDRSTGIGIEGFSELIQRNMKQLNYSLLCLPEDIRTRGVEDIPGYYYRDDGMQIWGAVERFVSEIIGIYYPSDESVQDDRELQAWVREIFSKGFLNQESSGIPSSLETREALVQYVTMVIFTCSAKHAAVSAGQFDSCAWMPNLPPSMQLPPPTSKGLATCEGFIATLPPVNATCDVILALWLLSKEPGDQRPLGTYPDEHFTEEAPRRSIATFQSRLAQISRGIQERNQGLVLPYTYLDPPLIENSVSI
#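 Read-out: hydroperoxide product oxidises ferrous iron, measured as xylenol orange complex via the 573-to-405 nm absorbance ratio after 30 min. Reaction: 50 nM enzyme, 15 min compound preincubation, 45 uM arachidonic acid, 90 min RT, Hepes pH 7.5 with Triton X-100.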
# PNC assembly inh – perinucleolar compartment assembly inhibition. activity change (PNC), negative = inhibition, % at 10 µM. PC3M PTB-GFP, PNC prevalence imaging, 16 h; stronger effect = lower value. hit rate 3.1% among 140,000;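 active means readout at or below -70, meaning at least 70% loss of cells showing the perinucleolar compartment, a nuclear body marking cancer cells; inconclusive means readout between -30 and a set limit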;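 further: plate controls were DMSO wells for no effect and camptothecin positive control wells for full effect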
#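 PC3M cells stably expressing PTB-GFP, 750–1000 cells/well, treated 16 h at 37 °C with compound (23 nl of library stock), in duplicate. After paraformaldehyde fixation and Hoechst stain, imaged at 20x; PNC prevalence scored by image analysis.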
# ALOX12 inhib – blocks human 12-lipoxygenase activity. purified 12-hLO, xylenol orange hydroperoxide absorbance. Potency, µM (series often up to 57.1 µM), for the others: at the highest dose activity change, negative = inhibition, most hits filed as inhibitors. hit rate 0.12% among 150,000; further: potency means the concentration at half of the fitted maximal effect; nearly all actives have a fitted effect of over 55% in size
#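 Xylenol orange chromogenic assay: hydroperoxide from 12hLO oxidises Fe(II), giving red-shifted Fe(III)-XO absorbance. Conditions: 150 nM enzyme, 40 uM arachidonic acid, 25 mM Hepes pH 7.0, 0.01% Triton X-100, 30 min, room temperature.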
# An asterisk follows results filed as active; u = inconclusive; x = not tested or not shown; [ ] = dose if it differs, or a comment. Compounds with a hit are over-represented: about 3.2% of the library has one in this group of screens. Unless noted, the call rests on the fitted dose curve; in most records, active means well fitted curve in the direction sought with a large enough effect; inconclusive means small, poorly fitted or top-dose-only effect, or another doubt; inactive means no such curve, though single readings can be large; an effect the other way counts as inactive or inconclusive. Unless noted, on the % scale 0 is the no-effect control and ±100 the full control effect.
SMILES,ALOX15B inhib,PNC assembly inh,ALOX12 inhib
O=C(c1ccncc1)N1CCC2(CC1)CN(c1ncccn1)C2,-2%,x,4%
COc1ccccc1NC(=O)CSc1nnc(-c2ccncc2)o1,1%,24,-3%
COc1cc(NC(=O)c2cccs2)c(OC)cc1NC(=O)c1ccco1,x,-114*,1%
CC(C)(C)NC(=O)c1ccc2c(c1)N(CC(=O)N1CCN(c3ccc(F)cc3)CC1)C(=O)C(C)(C)O2,-2%,-3,-3%
Cc1cc(C)n(CC(=O)N2c3ccccc3Sc3ccc(C(F)(F)F)cc32)n1,x,-113*,-1%
O=C(NNc1nc2ccccc2nc1C(F)(F)F)c1ccccc1,x,27,4%
COc1ccccc1-c1nnc(SCC(=O)NC2CCS(=O)(=O)C2)n1CCc1ccccc1 (stereo unspecified),x,35,-3%
Cc1cccc(NC(=S)N(CCN(C)C)Cc2cc3cccc(C)c3[nH]c2=O)c1,x,-100*,-2%
CCOc1ccc(C(=O)NC(=S)Nc2ccc(NC(=O)CC)cc2)cc1[N+](=O)[O-],x,u,-18%
Cc1ccc2c(c1)N(S(=O)(=O)c1ccc(F)cc1)C(C(C)(C)C)CO2 (stereo unspecified),7%,-27,-2%
CSc1nc(N(C)NC(=O)c2ccc(F)cc2)c2ccccc2n1,6%,-83*,7%
O=C(Nc1ccc(Cl)cc1F)c1ccccc1Br,x,-81*,-5%
COc1ccccc1N1CCN(C(=O)c2cc3c(=O)n(C)c4ccccc4c3n2C)CC1,0%,-88*,-5%
CC1(CCc2ccccc2)NC(=S)N(c2ccc(Cl)cc2)N1 (stereo unspecified),x,-5,u
CCOC(=O)Cn1nc(Cc2ccccc2)c2ccccc2c1=O,-1%,u,-1%
Cn1c(=O)c(-c2ccc(Cl)cc2)nc2cnc(Oc3ccccc3)nc21,4%,x,1%
COc1cc(C(c2c(C)[nH][nH]c2=O)c2c(C)[nH][nH]c2=O)ccc1OC(C)C,x,-80*,-4%
COc1cc(O)c(C)c(O)c1,-2%,x,-1%
COC(=O)C1=C(C(=O)OC)[C@@H]2N(C)c3ccc(OC)cc3[C@@]23C[C@@H](C(=O)OC)N(C(C)=O)C3=N1,x,x,3%[11.4 µM]
Cc1ccc(C2C(C#N)=C(N)SC(N)=C2C#N)c(C)c1,13µM*,-15,u
Cc1cc(/C=C2/SC(=O)NC2=O)c(C)n1-c1ccc(N2CCOCC2)cc1,x,u,-1%
Cc1ccc(/C=C/c2nc3ccccc3c(=O)n2CCc2ccccc2)cc1,x,-83*,3%
Cc1ccc(-c2cc3nc(C)cc(NCc4ccco4)n3n2)cc1,26%,-104*,3%
c1ccc2c(c1)NC1(CCCC1)n1c-2nc2ccccc21,-3%,-15,-8%
CCOC(=O)c1c(C)c(C(=O)NC(C)COC)c(C)n1C (stereo unspecified),3%,u,2%
SMILES,ALOX15B inhib,PNC assembly inh,ALOX12 inhib
CCNC(=S)N/N=C(\C)c1cc2ccccc2o1,x,61,-25%
CCC(CC)c1nnc(NC(=O)[C@@H](NC(=O)c2cccc(C)c2)C(C)C)s1,x,-97*,0%
COc1ccccc1C(O)(C(=O)NN(C)c1ccccc1)c1ccccc1OC,x,41,-3%
NCCCNCCCCNCCCNC(=O)CCc1ccc(O)cc1,45%[0.0915 µM],x,-4%[0.00818 µM]
Cc1ccc(C)c(NC(=O)CNS(=O)(=O)c2ccccc2)c1,3%,-80*,-1%
COc1ccc(CNS(=O)(=O)c2cccc(S(=O)(=O)N3CCOCC3)c2)cc1,0%,-24,4%
Cc1cc(=O)[nH]c(=S)n1-c1ccccc1,9%[2.29 µM],-122*,-2%
Cc1n[nH]c(C)c1S(=O)(=O)N(CC(=O)Nc1ccc2c(c1)OCCO2)c1ccc(C(C)C)cc1,-3%,-8,-9%
Cc1cnc(C)c(N(C)NC(=S)Nc2ccccc2)n1,x,-109*,1%
CC#CCN1c2ccccc2[C@]23C[C@@H](C(=O)OC)N(C(=O)CC(C)C)C2=NC(C(=O)OC)=C(C(=O)OC)[C@H]13,x,x,2%[11.4 µM]
CCn1cc(C(=O)Nc2ccc(F)c(F)c2)cn1,x,-14,-5%
CCOC(=O)c1ccc2[nH]cc(C(C)=O)c(=O)c2c1,x,-13,3%
CSc1cccc(NC(=O)CN(c2cc(C)ccc2C)S(C)(=O)=O)c1,0%,-12,-9%
O=C(NN1C(=O)C2C3C=CC(C3)[C@H]2C1=O)c1cccnc1 (stereo partly specified),x,-98*,-4%
CCOc1ccc(C(=O)NCc2ccccn2)cc1,5%,5,6%
Brc1ccc(-c2nnc(-c3ccccc3Br)o2)cc1,2%,20,-18%
CCc1cccc(C)c1NC(=O)CO/N=C(\C)c1cc2ccccc2o1,x,-11,-3%

# Assay outcomes as filed in PubChem.
